Measurements from PubChem BioAssay AID588591 (National Center for Advancing Translational Sciences (NCATS), 2011).
The whole screen tested about 390,000 compounds, of which about 4,700 (1.2%) were called active. Entries that show only a call come without a potency. About 4% were inconclusive and are not listed. The sample holds actives, similar compounds and a random draw of the others, so the mix is not that of the screen. Calls come from the whole dose curve; as a rule, active = well fitted inhibition curve with a large enough effect; inconclusive = small, poorly fitted or top-dose-only effect, or another doubt; inactive = no such curve, though single readings can be large or run the other way.

target: DNA polymerase eta (Homo sapiens) (UniProt Q9Y253); assay: qHTS for Inhibitors of Polymerase Eta; details: recombinant Pol eta, fluorescent DNA replication assay; series mostly up to 114 µM
Sequence (Q9Y253 whole entry, looked up): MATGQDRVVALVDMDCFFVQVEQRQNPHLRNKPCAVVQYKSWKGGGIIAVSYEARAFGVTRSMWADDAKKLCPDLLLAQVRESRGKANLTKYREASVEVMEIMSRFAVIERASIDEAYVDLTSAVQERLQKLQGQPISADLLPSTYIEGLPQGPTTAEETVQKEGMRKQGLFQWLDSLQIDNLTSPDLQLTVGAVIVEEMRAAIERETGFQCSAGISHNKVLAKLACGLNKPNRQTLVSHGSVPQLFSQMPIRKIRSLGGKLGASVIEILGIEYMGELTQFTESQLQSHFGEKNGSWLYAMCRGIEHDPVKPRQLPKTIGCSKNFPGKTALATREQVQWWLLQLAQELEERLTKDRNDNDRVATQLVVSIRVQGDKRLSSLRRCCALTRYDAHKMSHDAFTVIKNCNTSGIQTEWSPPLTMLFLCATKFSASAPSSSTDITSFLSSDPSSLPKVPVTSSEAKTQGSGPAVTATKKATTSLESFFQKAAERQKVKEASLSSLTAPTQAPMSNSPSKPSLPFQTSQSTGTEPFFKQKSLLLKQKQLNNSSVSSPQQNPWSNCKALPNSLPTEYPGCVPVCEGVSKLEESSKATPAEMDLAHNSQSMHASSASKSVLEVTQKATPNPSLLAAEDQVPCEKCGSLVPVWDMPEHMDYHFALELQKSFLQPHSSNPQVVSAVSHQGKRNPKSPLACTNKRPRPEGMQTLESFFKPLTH
Method in brief: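 Fluorescent replication assay: 50 nM final substrate added after a 15 min room-temperature compound preincubation with 10 nM enzyme. Signal taken at 0 min and again at 10 min.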
Potency is the fitted concentration of half-maximal effect.

| SMILES | Potency |
| --- | --- |
| CCC(=O)N1CCc2cc(S(=O)(=O)NC(Cc3ccccc3)C(=O)NCc3ccc(C)cc3)ccc21 (configuration not stated) | inactive |
| N#CCC(=O)N/N=C/c1ccc(SCC(=O)Nc2ccccc2)o1 | inactive |
| COc1cccc(NC(=O)N(Cc2cn(C)c3ccccc23)C2CCCCCC2)c1 | inactive |
| CCc1ccc(NC(=O)CN2C(=O)CCSc3ccc(S(=O)(=O)N4CCCC4)cc32)cc1 | inactive |
| CCOc1cc(C2C(C(=O)OC)=C(C)NC3=C2C(=O)c2ccccc23)ccc1O (configuration not stated) | inactive |
| Cc1cc(C(=O)COc2ccccc2[N+](=O)[O-])c(C)n1-c1cccc(S(=O)(=O)N2CCOCC2)c1 | inactive |
| CCOC(=O)c1c(S(=O)(=O)NCC(=O)Nc2ccc(Cl)c(C(F)(F)F)c2)c(C)n(C)c1C | inactive |
| Cc1cc(/C=C2\SC(=O)N(C)C2=O)c(C)n1-c1cccc(C(=O)O)c1 | 22.4 µM (active) |
| O=C(NCc1ccccc1)c1cc(-c2cccc(Cl)c2)on1 | inactive |
| CC(=O)c1cccc(Nc2ccc3cc(S(=O)(=O)N4CCC(C)CC4)ccc3n2)c1 | inactive |
| Cc1ccc(Cl)cc1NC(=O)C(C)n1nnc2sc(-c3ccccc3)cc2c1=O (configuration not stated) | inactive |
| Cc1ccc(C(=O)N/C(=C\c2ccco2)C(=O)N2CCSCC2)cc1C | inactive |
| Cc1ccc(NS(=O)(=O)c2ccc(N/N=C/c3ccccc3OCC(=O)O)c([N+](=O)[O-])c2)c(C)c1 | 70.8 µM (active) |
| Oc1c(C(c2ccccc2Cl)N2CCOCC2)sc2nc(-c3ccco3)nn12 (configuration not stated) | inactive |
| CCOC(=O)C1CCN(C(=O)CSc2c3c(nc4ccc(Cl)cc24)CCCC3)CC1 | inactive |
| Cc1ccccc1NC(=O)c1cc2c([nH]c1=O)CC(C)(C)CC2=O | inactive |
| Cc1cc(-c2n[nH]c(=S)n2/N=C/C(Br)=C/c2ccccc2)n[nH]1 | 14.1 µM (active) |
| Cc1ccc(NC(=O)CN2C(=O)CC(C)Sc3ccccc32)c(C)c1 (configuration not stated) | inactive |
| CCCn1c2ccccc2c2cnn(CC(=O)NCC3CCN(Cc4ccc(C)cc4)CC3)c(=O)c21 | inactive |
| Cc1c(C)n2c(SCC(=O)N3CCCC3)nnc2[nH]c1=O | inactive |
| N=C1C(c2nc3ccccc3s2)=C(O)CN1NC(=O)c1ccc([N+](=O)[O-])cc1 | 50.1 µM (active) |
| Fc1ccccc1Oc1ncnc2c1oc1ccccc12 | inactive |
| COc1ccc(-c2c(C)c3ccc(O)c(CN4CCN(C)CC4)c3oc2=O)cc1OC | inactive |
| O=C(O)CCn1cc(/C=C/C(=O)c2ccc(Cl)cc2)c(-c2cccc(Br)c2)n1 | 56.2 µM (active) |
| COc1cccc(Nc2nc3ccccc3c3nncn23)c1 | inactive |
| CC1CCN(C(=O)COC(=O)CCC(=O)c2cccs2)CC1 | inactive |
| O=C(O)CSCc1ccc(C(=O)O)o1 | inactive |
